For 42 sequences, binding signal results are on record in article PMC7819943, “Rice protein-binding microarrays: a tool to detect cis-acting elements near promoter regions in rice”.

The full ranking holds about 68,000 sequences; the median of “fluorescence intensity (a.u.)” is about 9,100, and the highest 2% start at about 16,000. What follows is part of a selection rich in the highest values, with near analogues and random picks from the rest.

For this assay, the target named is OsWRKY34 (Oryza sativa, UniProt Q0JBA9 1-250). Put plainly: protein-binding microarray (RPBM); PBS, 2% BSA, 51.3 ng/ul salmon testes DNA, 50 uM zinc acetate, 200 nM TF, 25 C, 1 h; high values mean tight binding. The following applies: protein: recombinant; tags: N-terminal polyhistidine and DsRed monomer fusion (pET32a); label: CyDye5-dUTP incorporated in the synthesized complementary strand; 3' TTTTT single-stranded linker to array surface; dsDNA, one strand shown. Put shortly: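 A custom Agilent array was converted to double-stranded form by primer extension with Cy5-dUTP and blocked with 2% BSA. Protein at 200 nM in PBS with 2% BSA, salmon testes DNA and 50 µM zinc acetate was applied for 1 h at 25 °C, followed by washing. The proteins were polyhistidine–DsRed N-terminal fusions of transcription factors, expressed in E. coli BL21-CodonPlus and Ni–NTA-purified. The binding signal is per-feature fluorescence intensity (arbitrary units) from an Axon 4000B scanner.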
Sequence of OsWRKY34 (Q0JBA9 entry or part of it): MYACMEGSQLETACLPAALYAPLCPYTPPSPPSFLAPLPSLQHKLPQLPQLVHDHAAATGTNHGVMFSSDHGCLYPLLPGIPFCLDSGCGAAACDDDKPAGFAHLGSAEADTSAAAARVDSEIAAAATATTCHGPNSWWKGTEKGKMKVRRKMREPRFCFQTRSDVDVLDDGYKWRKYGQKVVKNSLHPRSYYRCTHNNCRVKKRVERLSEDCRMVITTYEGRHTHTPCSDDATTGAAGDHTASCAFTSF
Turning to “CTTCTGTCACGTACGCCCGTCCCTCATATGGCCAATCGCGCGGAGTCACCTAGTGCAG”, the binding signal is 13400 fluorescence intensity (a.u.).

For “GAACGTCTGGACGTTGGAACACTCCATGTTTTTGTCTGATCGGAGTCACCTAGTGCAG”, the binding signal was 8740 fluorescence intensity (a.u.).

Turning to “ACTATTGACTTTTTTTCTATGTTAGACCATTCATTTTATTCGGAGTCACCTAGTGCAG”, the binding signal was 12300 fluorescence intensity (a.u.).

Consider “AACGTGGAAGTGGATTGGGTGGTGGGTGGGGATCCACCTACGGAGTCACCTAGTGCAG”, for which the binding signal was 22100 fluorescence intensity (a.u.).

Regarding “ATCCAAGCCGTCCATCTTCACCCGTCACTGTCACTCGCCACGGAGTCACCTAGTGCAG”, the binding signal is 16900 fluorescence intensity (a.u.).

For “ATGTTTTTCTTTTCTTTCTTCTTTTTTTTGTTTTTGACCTCGGAGTCACCTAGTGCAG”, the binding signal was 11900 fluorescence intensity (a.u.).

Take “AGTCTTGAAGACTGAGGCAAAGTCTGTTATCTTAATCGATCGGAGTCACCTAGTGCAG”: the binding signal is 9140 fluorescence intensity (a.u.).

As for “GGAGGAGGCTGGTAGGGGAGGCGGGAGTCCGGCGGCGAGGCGGAGTCACCTAGTGCAG”, the binding signal was 8640 fluorescence intensity (a.u.).

With “ACCTACTTTTCGTCCCTTAATTCTGTGGCTATGTTCAAATCGGAGTCACCTAGTGCAG”, the binding signal is 12700 fluorescence intensity (a.u.).

Regarding “CTACATGGGTGTTGACTCATTTTATTTATCTTTTTCTCCACGGAGTCACCTAGTGCAG”, the binding signal was 10300 fluorescence intensity (a.u.).

In the case of “GTATGCCATTCGCCCAAGATGCTTTTGCTTCGCATGGACCCGGAGTCACCTAGTGCAG”, the binding signal was 8540 fluorescence intensity (a.u.).

For the sequence “AAATTATAACGAGGGGTGAGGGGCTAAGAACCTATTTTCGCGGAGTCACCTAGTGCAG”, the binding signal was 9700 fluorescence intensity (a.u.).

For “AGCCATCCGGCCGCGGCCCGTCACAGGTAACTAGTCATTTCGGAGTCACCTAGTGCAG”, the binding signal is 9260 fluorescence intensity (a.u.).

As for “TGAGTGGTGGGAGGAGTTAGCAAGTGGTTTGACCGTGGTTCGGAGTCACCTAGTGCAG”, the binding signal is 11800 fluorescence intensity (a.u.).

Consider “CCACAGTTAATTCCACACATACATGCACGCGTCTATATATCGGAGTCACCTAGTGCAG”, for which the binding signal was 11200 fluorescence intensity (a.u.).

On to “TGCTTGCTTGCTTGGTTTGATTGGTGGAGGTGGGAGGAGTCGGAGTCACCTAGTGCAG”, for which the binding signal was 8520 fluorescence intensity (a.u.).

On to “CGGCGGCGGAGGAGGAGGAGGAGGAGGGCGCGGGGCGGCGCGGAGTCACCTAGTGCAG”, for which the binding signal is 21700 fluorescence intensity (a.u.).

As for “CGTTGGAAAGCTACTGTTTTGACCCGTTCACACCACTACGCGGAGTCACCTAGTGCAG”, the binding signal is 9680 fluorescence intensity (a.u.).

With “GGGACCTAGGATGAACTTATTCCTTTCTGTTTCAACCATACGGAGTCACCTAGTGCAG”, the binding signal was 8370 fluorescence intensity (a.u.).

Turning to “GCTATGAGATTTATATATTTTTTTGTCCTGGGCTTCTTTTCGGAGTCACCTAGTGCAG”, the binding signal is 9510 fluorescence intensity (a.u.).

Take “GTGGGGATGGAGGCGTCGTCGGGGTCGTCGTAGAGGTGGGCGGAGTCACCTAGTGCAG”: the binding signal is 9240 fluorescence intensity (a.u.).

On to “TTTCGGCCCACATTCCTATCCGTTTTTGCTCGGGTGGGCTCGGAGTCACCTAGTGCAG”, for which the binding signal is 10900 fluorescence intensity (a.u.).

Take “CATCCATCGTATCCACCGCCGTCGCCTTCCATCCTCCCCGCGGAGTCACCTAGTGCAG”: the binding signal is 8040 fluorescence intensity (a.u.).

In the case of “CCATTGACTTTTTGTCCAACGTTTGACCATTCGTCTTATTCGGAGTCACCTAGTGCAG”, the binding signal is 17000 fluorescence intensity (a.u.).

For the sequence “CTGCCATCGCGTCGGCGTCGCGCCGCTGCCGTTGACCGTGCGGAGTCACCTAGTGCAG”, the binding signal was 16700 fluorescence intensity (a.u.).

As for “ACCGGCTCTCTAATCCTTAAATTCTGGCTTTGCTGCTAGTCGGAGTCACCTAGTGCAG”, the binding signal was 9240 fluorescence intensity (a.u.).

For the sequence “CGGGGCGGCTGGCTTGACGCGTCATCTTCCCCGCGAAAATCGGAGTCACCTAGTGCAG”, the binding signal was 14000 fluorescence intensity (a.u.).

Turning to “AATCTGTGGCGATAACCTGTATGCTCACACACTTGCCTCTCGGAGTCACCTAGTGCAG”, the binding signal is 8610 fluorescence intensity (a.u.).

Regarding “GAAAGATGATTTGGCAAGTAAATAAATAAGAAAAGAGAAGCGGAGTCACCTAGTGCAG”, the binding signal was 62600 fluorescence intensity (a.u.).

As for “TACTGTCTGTCAACACACTTCATGATTTCTCATCAAATATCGGAGTCACCTAGTGCAG”, the binding signal is 10400 fluorescence intensity (a.u.).

As for “GGTTCTTCTGAGCGGGGCCGGGGCGGGGCGGCAGCTGGGGCGGAGTCACCTAGTGCAG”, the binding signal was 30000 fluorescence intensity (a.u.).

On to “TTATATTTTGGGACGGAGTATTACTTTGAATCCCTTTTCCCGGAGTCACCTAGTGCAG”, for which the binding signal was 8280 fluorescence intensity (a.u.).

Take “CACTAAGTCCGTTCCCATGCCCATTTCTCCCTGCATATTACGGAGTCACCTAGTGCAG”: the binding signal was 9680 fluorescence intensity (a.u.).

As to “ATTTGGTTTTATATGTTTGTGGAGTGATATATTTCGTATTCGGAGTCACCTAGTGCAG”, the binding signal is 8350 fluorescence intensity (a.u.).

Turning to “TTTCTGGGATATTCCATCTCATTACAGCACTCATTCTTTACGGAGTCACCTAGTGCAG”, the binding signal was 9350 fluorescence intensity (a.u.).

For the sequence “AAATGTTTGACGCCGTTGACTTTTTTAAACATGTTTGACCCGGAGTCACCTAGTGCAG”, the binding signal is 33600 fluorescence intensity (a.u.).

With “TCATCTCCATCTTTTTATTTACACGCACACTTCTCAAACTCGGAGTCACCTAGTGCAG”, the binding signal was 11100 fluorescence intensity (a.u.).

In the case of “GCAAGGTGTACCCGCAGTTCTCACGGTTACCACCATTTTCCGGAGTCACCTAGTGCAG”, the binding signal is 8430 fluorescence intensity (a.u.).

On to “AATCCCAAGCTAGGTGTTGACCATGGGTCAACAATCTCCCCGGAGTCACCTAGTGCAG”, for which the binding signal was 9470 fluorescence intensity (a.u.).

“TTAAAAAACATTGTACCACAAGTAGCAACAAATTAATGCTCGGAGTCACCTAGTGCAG”: the binding signal is 26900 fluorescence intensity (a.u.).

Consider “GAACAGCTCAGCTCACCGCATCCTTTGACTTTTTAACCAGCGGAGTCACCTAGTGCAG”, for which the binding signal is 18100 fluorescence intensity (a.u.).

As to “TAGTTTCTTGTTTTCAGTTTTTTTTTCTTGTCATTTTTTTCGGAGTCACCTAGTGCAG”, the binding signal was 19500 fluorescence intensity (a.u.).
